Test results from PubChem BioAssay (NCATS).
Inconclusive results are not listed. The source made the active and inactive calls. Unless noted, calls come from the whole dose curve; as a rule, active = well fitted curve in the direction sought with a large enough effect; inconclusive = small, poorly fitted or top-dose-only effect, or another doubt; inactive = no such curve, though single readings can be large; an effect the other way counts as inactive or inconclusive.

Assays:
[1] = test system: AS120; assay: qHTS profiling for inhibitors of Plasmodium falciparum proliferation (AID 504749); note: nearly all actives have a fitted effect of over 60% in size; note: potency is the fitted concentration of half-maximal effect; details: P. falciparum in erythrocytes, SYBR Green DNA, 72 h; series mostly up to 28.7 µM
Method in brief: (§1)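 Each compound contacts P. falciparum-infected red blood cells for 72 h at 37 C; lysis buffer (Tris, EDTA, saponin, Triton X, SYBR Green I) is added and fluorescence measured next morning; values normalized to controls.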

[2] = test system: ATS189; assay: as above; details: P. falciparum in erythrocytes, SYBR Green DNA, 72 h; series mostly up to 28.7 µM
Method in brief: as §1

[3] = test system: CP185; assay: as above; details: P. falciparum in erythrocytes, SYBR Green DNA, 72 h; series mostly up to 28.7 µM
Method in brief: as §1

[4] = test system: CP191; assay: as above; details: P. falciparum in erythrocytes, SYBR Green DNA, 72 h; series mostly up to 28.7 µM
Method in brief: as §1

[5] = test system: CP192; assay: as above; details: P. falciparum in erythrocytes, SYBR Green DNA, 72 h; series mostly up to 28.7 µM
Method in brief: as §1

[6] = test system: CP194; assay: as above; details: P. falciparum in erythrocytes, SYBR Green DNA, 72 h; series mostly up to 28.7 µM
Method in brief: as §1

[7] = test system: CP201; assay: as above; details: P. falciparum in erythrocytes, SYBR Green DNA, 72 h; series mostly up to 28.7 µM
Method in brief: as §1

[8] = test system: CP203; assay: as above; details: P. falciparum in erythrocytes, SYBR Green DNA, 72 h; series mostly up to 28.7 µM
Method in brief: as §1

[9] = test system: CP247; assay: as above; details: P. falciparum in erythrocytes, SYBR Green DNA, 72 h; series mostly up to 28.7 µM
Method in brief: as §1

[10] = test system: CP291; assay: as above; details: P. falciparum in erythrocytes, SYBR Green DNA, 72 h; series mostly up to 28.7 µM
Method in brief: as §1

[11] = test system: DFO2036; assay: as above; details: P. falciparum in erythrocytes, SYBR Green DNA, 72 h; series mostly up to 28.7 µM
Method in brief: as §1

[12] = test system: P94_40; assay: as above; details: P. falciparum in erythrocytes, SYBR Green DNA, 72 h; series mostly up to 28.7 µM
Method in brief: as §1

[13] = test system: PC49; assay: as above; details: P. falciparum in erythrocytes, SYBR Green DNA, 72 h; series mostly up to 28.7 µM
Method in brief: as §1

[14] = test system: TAB113; assay: as above; details: P. falciparum in erythrocytes, SYBR Green DNA, 72 h; series mostly up to 28.7 µM
Method in brief: as §1

[15] = molecular target: Mitogen-activated protein kinase 10 (Mus musculus) (UniProt Q61831); assay: JNK3 AlphaScreen Assay (AID 530; active = well fitted curve in either direction with a large enough effect, not every such curve was filed as active;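 note: kinase came from lysate of stimulated human HepG2 cells; signal reports phosphorylation of biotinylated GST-cJun 1-79 at Ser73 with 10 µM ATP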); details: JNK3 lysate, c-Jun phosphorylation; series mostly up to 57.1 µM
Method in brief: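 Activity was read by AlphaScreen after JNK3-containing HepG2 lysate (cytokine pre-activated) phosphorylated biotinylated GST-cJun with 10 uM ATP at room temperature. Phospho-Ser73 cJun antibody with Protein-A acceptor beads provided detection.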

[16] = molecular target: Guanine nucleotide-binding protein G(i) subunit alpha-1 (Homo sapiens) (UniProt P63096); assay: qHTS Assay for Inhibitors of RGS12 GoLoco Motif Activity (Green Fluorophore) (AID 879); details: Galphai1/FITC-RGS12 GoLoco peptide, fluorescence polarization; series mostly up to 57.1 µM;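 note: negative values mean loss of peptide binding seen as reduced polarization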
Method in brief: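 A drop in FITC polarization marked displacement of the FITC-tagged RGS12 GoLoco peptide (10 nM) from Gαi1 (50 nM). Compounds were incubated 10 min at room temperature in Tris pH 7.5 buffer containing 150 mM NaCl, 0.1 mM GDP and 0.05% NP40; unlabeled peptide titration served as control.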

[17] = molecular target: Pyruvate kinase (Leishmania mexicana) (UniProt Q27686); assay: qHTS Validation Assay for Inhibitors of Leishmania Mexicana Pyruvate Kinase (AID 945); details: purified L. mexicana pyruvate kinase, enzyme activity, E451W mutant enzyme; series mostly up to 57.5 µM
Method in brief: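 An endpoint luciferase assay: 0.2 nM LmPYK E451W turns over 0.5 mM PEP with 0.1 mM ADP for 1 h at room temperature, pH 7.2, before PKLight addition. Values are normalized to DMSO-only wells.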

[18] = molecular target: Pyruvate kinase PKM (Homo sapiens) (UniProt P14618); assay: qHTS Assay for Activators of Human Muscle Pyruvate Kinase (AID 954; active = well fitted curve in the direction sought with a large enough effect, not every such curve was filed as active); details: purified human muscle pyruvate kinase, luciferase-coupled luminescence, 1 h; series mostly up to 57.5 µM
Method in brief: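 PKM2, human, >95% pure, 0.1 nM; PEP 0.5 mM (Km), ADP 0.1 mM; 50 mM imidazole pH 7.2, 50 mM KCl, 0.01% Tween 20, 0.05% BSA; 1 h RT; luciferase luminescence readout.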

[19] = molecular target: Alpha-galactosidase A (Homo sapiens) (UniProt P06280); assay: Counterscreen for Glucocerebrosidase Inhibitors: qHTS Assay for Human alpha-Galactosidase at pH 4.5 (AID 992); details: purified enzyme, fluorogenic substrate; series mostly up to 76.9 µM
Method in brief: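 Fluorogenic 4-MU alpha-D-galactoside (80 uM) hydrolysis, 2 nM enzyme, pH 4.5 citrate buffer + 0.005% Tween-20; 20 min RT; NaOH/glycine pH 10 stop; Ex365/Em440. Compounds titrated 0.7 nM–77 uM; Hill-equation AC50.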

[20] = molecular target: alpha-glucosidase (Oryza sativa, rice) (UniProt Q653V4); assay: Counterscreen for Glucocerebrosidase Inhibitors: qHTS Assay for Rice alpha-Glucosidase at pH 5.0 (AID 997); details: rice alpha-glucosidase enzyme activity; series mostly up to 76.9 µM
Method in brief: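 Endpoint fluorogenic assay at pH 5.0: compounds (0.7 nM to 77 uM) titrated against 4 nM rice enzyme and 400 uM 4-MU-alpha-glucoside for 20 min at room temperature; NaOH/glycine stop, read ex 365/em 440 nm, Hill-fitted AC50.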

Measured: Potency

Sequence of Pyruvate kinase PKM (Homo sapiens) (P14618 whole entry, looked up): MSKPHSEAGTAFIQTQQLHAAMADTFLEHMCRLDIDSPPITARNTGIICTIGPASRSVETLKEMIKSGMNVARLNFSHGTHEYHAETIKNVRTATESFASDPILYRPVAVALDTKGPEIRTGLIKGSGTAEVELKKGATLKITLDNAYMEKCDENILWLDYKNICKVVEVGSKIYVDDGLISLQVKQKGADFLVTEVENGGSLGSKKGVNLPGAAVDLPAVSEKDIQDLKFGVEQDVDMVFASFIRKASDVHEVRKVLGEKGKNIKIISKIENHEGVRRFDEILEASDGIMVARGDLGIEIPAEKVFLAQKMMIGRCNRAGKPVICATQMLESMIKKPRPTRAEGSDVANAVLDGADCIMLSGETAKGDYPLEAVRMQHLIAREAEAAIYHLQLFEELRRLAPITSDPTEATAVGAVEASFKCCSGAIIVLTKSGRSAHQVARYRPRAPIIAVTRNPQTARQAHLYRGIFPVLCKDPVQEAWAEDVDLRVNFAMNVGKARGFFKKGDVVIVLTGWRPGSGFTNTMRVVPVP
Sequence of Alpha-galactosidase A (Homo sapiens) (P06280 whole entry, looked up): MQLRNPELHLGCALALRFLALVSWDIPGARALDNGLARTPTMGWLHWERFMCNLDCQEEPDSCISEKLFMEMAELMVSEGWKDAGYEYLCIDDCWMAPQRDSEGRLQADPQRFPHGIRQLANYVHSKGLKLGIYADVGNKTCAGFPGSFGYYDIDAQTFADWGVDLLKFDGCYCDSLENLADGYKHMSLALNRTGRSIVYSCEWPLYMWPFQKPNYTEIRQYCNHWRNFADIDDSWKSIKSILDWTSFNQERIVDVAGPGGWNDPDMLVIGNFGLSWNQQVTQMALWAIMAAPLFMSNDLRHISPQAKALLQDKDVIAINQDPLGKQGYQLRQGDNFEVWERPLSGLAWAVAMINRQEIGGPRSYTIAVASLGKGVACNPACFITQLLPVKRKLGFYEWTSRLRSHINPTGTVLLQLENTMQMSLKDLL
Sequence of Pyruvate kinase (Leishmania mexicana) (Q27686 2-499 E452W): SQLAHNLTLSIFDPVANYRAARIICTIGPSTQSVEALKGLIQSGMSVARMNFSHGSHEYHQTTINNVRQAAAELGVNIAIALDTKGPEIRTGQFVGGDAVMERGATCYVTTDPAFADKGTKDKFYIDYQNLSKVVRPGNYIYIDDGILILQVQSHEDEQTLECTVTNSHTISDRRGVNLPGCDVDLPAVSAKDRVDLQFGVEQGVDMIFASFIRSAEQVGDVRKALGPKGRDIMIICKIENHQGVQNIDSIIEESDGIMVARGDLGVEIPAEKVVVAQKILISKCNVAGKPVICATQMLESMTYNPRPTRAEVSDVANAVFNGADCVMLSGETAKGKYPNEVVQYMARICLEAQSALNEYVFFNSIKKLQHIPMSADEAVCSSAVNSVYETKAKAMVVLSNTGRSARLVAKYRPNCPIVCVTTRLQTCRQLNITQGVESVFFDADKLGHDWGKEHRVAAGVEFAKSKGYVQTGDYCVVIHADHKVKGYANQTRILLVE
Sequence of Guanine nucleotide-binding protein G(i) subunit alpha-1 (Homo sapiens) (P63096 whole entry, looked up): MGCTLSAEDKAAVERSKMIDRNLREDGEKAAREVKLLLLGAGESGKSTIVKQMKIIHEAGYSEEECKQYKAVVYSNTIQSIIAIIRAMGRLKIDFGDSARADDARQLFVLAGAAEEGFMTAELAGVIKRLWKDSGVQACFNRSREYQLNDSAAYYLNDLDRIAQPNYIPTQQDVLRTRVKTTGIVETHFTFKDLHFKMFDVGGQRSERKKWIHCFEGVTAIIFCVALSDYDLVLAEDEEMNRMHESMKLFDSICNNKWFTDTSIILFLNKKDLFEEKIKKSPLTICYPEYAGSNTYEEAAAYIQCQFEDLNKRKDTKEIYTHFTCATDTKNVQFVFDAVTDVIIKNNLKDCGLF

CO[C@H]1/C=C/O[C@@]2(C)Oc3c(C)c(O)c4c(O)c(c(/C=N\N5CCN(C6CCCC6)CC5)c(O)c4c3C2=O)NC(=O)/C(C)=C\C=C\[C@H](C)[C@H](O)[C@@H](C)[C@@H](O)[C@@H](C)[C@H](OC(C)=O)[C@@H]1C
active: [1] 126 nM | [2] 1410 nM | [3] 1580 nM | [4] 1000 nM | [5] 4780 nM | [6] 4260 nM | [7] 5360 nM | [8] 3790 nM | [9] 1410 nM | [10] 4260 nM | [11] 1410 nM | [12] 224 nM | [13] 708 nM | [14] 282 nM

C[C@@]12C(=O)OC(=O)[C@]1(C)[C@H]1CC[C@@H]2O1
inactive: [15]
active: [1] 3550 nM | [2] 2820 nM | [3] 2510 nM | [4] 1580 nM | [5] 4550 nM | [6] 2870 nM | [7] 3610 nM | [8] 2560 nM | [9] 1780 nM | [10] 3220 nM | [11] 3980 nM | [12] 2510 nM | [13] 2240 nM | [14] 3980 nM

N=C1Sc2ccccc2C2=NCCCN12
inactive: [15] | [16] | [17] | [18] | [19] | [20]

CN1C(=O)CCC1c1cccnc1 (stereo unspecified)
inactive: [1] | [2] | [3] | [4] | [5] | [6] | [7] | [8] | [9] | [10] | [11] | [12] | [13] | [14]

O=C(Cc1ccc(Cl)c(Cl)c1)OCCN1CCCC1
inactive: [15] | [16] | [17] | [18] | [19] | [20]

NCCC(=O)NCCc1cnc[nH]1
inactive: [15] | [16] | [17] | [18] | [19] | [20]

CN=C(N)NCCCC(N)C(=O)O (stereo unspecified)
inactive: [1] | [2] | [3] | [4] | [5] | [6] | [7] | [8] | [9] | [10] | [11] | [12] | [13] | [14]

C=C1/C(=C\C=C2/CCC[C@]3(C)[C@@H]([C@H](C)CCCC(C)(C)O)CC[C@@H]23)C[C@@H](O)C[C@@H]1O
inactive: [1] | [2] | [3] | [4] | [5] | [6] | [7] | [8] | [9] | [10] | [11] | [12] | [13] | [14]

N=C(N)SCCc1cccc(CCSC(=N)N)c1
inactive: [15] | [16] | [17] | [18] | [19] | [20]

OC[C@H]1O[C@@H](n2cnc3c(NCCc4ccccc4)ncnc32)[C@H](O)[C@H]1O
inactive: [16] | [17] | [18] | [19] | [20]

NCCNC(=O)c1ccc(Cl)cc1
inactive: [15] | [16] | [17] | [18] | [19] | [20]
